Measured values taken from PubChem BioAssay (NCATS).
Results filed as inconclusive are left out. Activity calls are given as the source filed them. Unless noted, calls follow the shape of the dose curve; as a rule, active = well fitted inhibition curve with a large enough effect; inconclusive = small, poorly fitted or top-dose-only effect; inactive = flat fitted curve, though single readings scatter.

What was measured:
[1] = qHTS drug screen for cell cycle checkpoint inhibitors in PARPi-resistant BRCA-mutant ovarian cancer cell lines. (AID 1963452; calls by dose curve); conditions: PEO1/OlaR viability, CellTiter-Glo luminescence, 96 h, stronger effect = lower value
Summary of the method: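 PEO1, PEO4 and PEO1/OlaR ovarian cancer cells, 600 per well, exposed 96 h at 37C to a dilution series. Viability read by CellTiter-Glo luminescence, normalized to DMSO and empty wells; activity summarized as Z-AUC.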

[2] = qHTS for identification of novel therapeutic agents for treatment of microphthalmiaassociated transcription factor (MiT) renal cell carcinoma (RCC) (AID 1963991); conditions: CellTiter-Glo, 48 h, stronger effect = lower value
Summary of the method: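 Three TFE3-fusion RCC cell lines (UOK109, UOK124, UOK145), 500 cells/well, were exposed to the 1912-compound MIPE 4.0 library for 48 hours at 37 C. Viability was read by CellTiter-Glo luminescence, normalised to DMSO (100%) and empty wells (0%), with 11-concentration curve fits.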

[3] = qHTS profiling for inhibitors of Plasmodium falciparum proliferation (AID 504749); also: nearly all actives have a fitted effect of over 60% in size; also: potency is read from the fitted curve at half-maximal effect;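 as to activity, negative = inhibition: 0% = DMSO vehicle and full inhibition = artemisinin control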; conditions: P. falciparum in erythrocytes, SYBR Green DNA, 72 h
Summary of the method: (§1)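 Readout was DNA-dye fluorescence from lysed cultures, ex 485/em 535 nm. Parasitized red cells had grown 72 h with compound; data scaled between 0.29 uM artemisinin and DMSO wells and corrected using vehicle-only plates.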

3D7 = experiment: as above; conditions: P. falciparum in erythrocytes, SYBR Green DNA, 72 h; series mostly up to 28.7 µM
Summary of the method: as §1

7G8 = experiment: as above; conditions: P. falciparum in erythrocytes, SYBR Green DNA, 72 h; series mostly up to 28.7 µM
Summary of the method: as §1

AA1029 = experiment: as above; conditions: P. falciparum in erythrocytes, SYBR Green DNA, 72 h; series mostly up to 28.7 µM
Summary of the method: as §1

AS120 = experiment: as above; conditions: P. falciparum in erythrocytes, SYBR Green DNA, 72 h; series mostly up to 28.7 µM
Summary of the method: as §1

ATS189 = experiment: as above; conditions: P. falciparum in erythrocytes, SYBR Green DNA, 72 h; series mostly up to 28.7 µM
Summary of the method: as §1

ATS95 = experiment: as above; conditions: P. falciparum in erythrocytes, SYBR Green DNA, 72 h; series mostly up to 28.7 µM
Summary of the method: as §1

C2A = experiment: as above; conditions: P. falciparum in erythrocytes, SYBR Green DNA, 72 h; series mostly up to 28.7 µM
Summary of the method: as §1

CP185 = experiment: as above; conditions: P. falciparum in erythrocytes, SYBR Green DNA, 72 h; series mostly up to 28.7 µM
Summary of the method: as §1

CP191 = experiment: as above; conditions: P. falciparum in erythrocytes, SYBR Green DNA, 72 h; series mostly up to 28.7 µM
Summary of the method: as §1

CP192 = experiment: as above; conditions: P. falciparum in erythrocytes, SYBR Green DNA, 72 h; series mostly up to 28.7 µM
Summary of the method: as §1

CP194 = experiment: as above; conditions: P. falciparum in erythrocytes, SYBR Green DNA, 72 h; series mostly up to 28.7 µM
Summary of the method: as §1

CP201 = experiment: as above; conditions: P. falciparum in erythrocytes, SYBR Green DNA, 72 h; series mostly up to 28.7 µM
Summary of the method: as §1

CP203 = experiment: as above; conditions: P. falciparum in erythrocytes, SYBR Green DNA, 72 h; series mostly up to 28.7 µM
Summary of the method: as §1

CP211 = experiment: as above; conditions: P. falciparum in erythrocytes, SYBR Green DNA, 72 h; series mostly up to 28.7 µM
Summary of the method: as §1

CP215 = experiment: as above; conditions: P. falciparum in erythrocytes, SYBR Green DNA, 72 h; series mostly up to 28.7 µM
Summary of the method: as §1

CP217 = experiment: as above; conditions: P. falciparum in erythrocytes, SYBR Green DNA, 72 h; series mostly up to 28.7 µM
Summary of the method: as §1

CP237 = experiment: as above; conditions: P. falciparum in erythrocytes, SYBR Green DNA, 72 h; series mostly up to 28.7 µM
Summary of the method: as §1

[4] = measured here: PEO1 parental Z-AUC
[5] = TFE3-RCC UOK109 viability, measured here: UOK109 Z-AUC
[6] = TFE3-RCC viability, measured here: UOK124 Z-AUC
[7] = TFE3-RCC viability, measured here: UOK145 Z-AUC
[8] = at 28.7 µM (top of the series), parasite line A
[9] = at 28.7 µM (top of the series), parasite line B
[10] = at 12.8 µM (top of the series), parasite line A
[11] = at 12.8 µM (top of the series), parasite line B

CN(C)CCc1c[nH]c2ccc(CS(=O)(=O)N3CCCC3)cc12
-0.684: z-score [2, 5]
-0.106: z-score [2, 6]
1.58: Z-AUC [1, 4]
0.603: z-score [2, 7]
1.04: Z-AUC ([1]; measured here: PEO4 Z-AUC)
inactive: Z-AUC [1] 1.7 | activity, negative = inhibition [3, 8] -2.84% | activity, negative = inhibition [3, 9] -4.67% | Potency (3D7) | Potency (7G8) | Potency (AA1029) | Potency (AS120) | Potency (ATS189) | Potency (ATS95) | Potency (C2A) | Potency (CP185) | Potency (CP191) | Potency (CP192) | Potency (CP194) | Potency (CP201) | Potency (CP203) | Potency (CP211) | Potency (CP215) | Potency (CP217) | Potency (CP237)

CCCN[C@H]1CCc2nc(N)sc2C1
-0.574: Z-AUC ([1]; measured here: PEO4 Z-AUC)
-1.06: Z-AUC [1, 4]
0.498: z-score [2, 5]
inactive: Z-AUC [1] -0.0876 | activity, negative = inhibition [3, 8] 16.7% | activity, negative = inhibition [3, 9] 18.6% | Potency (3D7) | Potency (7G8) | Potency (AA1029) | Potency (AS120) | Potency (ATS189) | Potency (ATS95) | Potency (C2A) | Potency (CP185) | Potency (CP191) | Potency (CP192) | Potency (CP194) | Potency (CP201) | Potency (CP203) | Potency (CP211) | Potency (CP215) | Potency (CP217) | Potency (CP237)
0.618: z-score [2, 6]
0.718: z-score [2, 7]

CCN[C@H]1C[C@H](C)S(=O)(=O)c2sc(S(N)(=O)=O)cc21
0.622: Z-AUC ([1]; measured here: PEO4 Z-AUC)
inactive: Z-AUC [1] 1.11
0.588: Z-AUC [1, 4]
0.605: z-score [2, 7]
0.48: z-score [2, 6]
0.833: z-score [2, 5]

CCOC(=O)c1ccc(OC(=O)CCCCCN=C(N)N)cc1
0.861: Z-AUC ([1]; measured here: PEO4 Z-AUC)
inactive: Z-AUC [1] 1.08 | activity, negative = inhibition [3, 10] -3.04% | activity, negative = inhibition [3, 11] 4.29% | Potency (AA1029) | Potency (AS120) | Potency (ATS95) | Potency (C2A) | Potency (CP185) | Potency (CP192) | Potency (CP194) | Potency (CP201) | Potency (CP203) | Potency (CP211) | Potency (CP215) | Potency (CP217) | Potency (CP237)
active: Potency (7G8) 3.55 µM
-0.125: z-score [2, 7]
0.377: z-score [2, 5]
0.137: z-score [2, 6]
1.13: Z-AUC [1, 4]

C[C@]12C=CC(=O)C=C1CC[C@@H]1[C@@H]2C(=O)C[C@@]2(C)[C@H]1CC[C@]2(O)C(=O)CO
-0.762: Z-AUC [1, 4]
-3.21: z-score [2, 7]
1.23: z-score [2, 6]
inactive: Z-AUC [1] -0.919 | activity, negative = inhibition [3, 8] 9.08% | activity, negative = inhibition [3, 9] 14.6% | Potency (3D7) | Potency (7G8) | Potency (AA1029) | Potency (AS120) | Potency (ATS189) | Potency (ATS95) | Potency (C2A) | Potency (CP185) | Potency (CP191) | Potency (CP192) | Potency (CP194) | Potency (CP201) | Potency (CP203) | Potency (CP211) | Potency (CP215) | Potency (CP217) | Potency (CP237)
-0.828: Z-AUC ([1]; measured here: PEO4 Z-AUC)
1.31: z-score [2, 5]

CCn1cc(C(=O)O)c(=O)c2cc(F)c(N3CCNCC3)cc21
1.26: z-score [2, 7]
2.59: z-score [2, 6]
1.12: z-score [2, 5]
0.192: Z-AUC ([1]; measured here: PEO4 Z-AUC)
0.343: Z-AUC [1, 4]
inactive: Z-AUC [1] 0.488 | activity, negative = inhibition [3, 10] -24.5% | activity, negative = inhibition [3, 11] -18% | Potency (3D7) | Potency (7G8) | Potency (AA1029) | Potency (AS120) | Potency (ATS189) | Potency (ATS95) | Potency (C2A) | Potency (CP191) | Potency (CP192) | Potency (CP201) | Potency (CP203) | Potency (CP215) | Potency (CP217)

O=NN(CCCl)C(=O)NC1CCCCC1
inactive: Z-AUC [1] 0.23 | activity, negative = inhibition [3, 8] 5.42% | activity, negative = inhibition [3, 9] 5.97% | Potency (3D7) | Potency (7G8) | Potency (AA1029) | Potency (AS120) | Potency (ATS189) | Potency (ATS95) | Potency (C2A) | Potency (CP185) | Potency (CP191) | Potency (CP192) | Potency (CP194) | Potency (CP201) | Potency (CP203) | Potency (CP211) | Potency (CP215) | Potency (CP217) | Potency (CP237)
1.28: z-score [2, 7]
1.51: z-score [2, 6]
0.385: z-score [2, 5]
1.4: Z-AUC [1, 4] | Z-AUC ([1]; measured here: PEO4 Z-AUC)

NC(=O)c1cccnc1
1.21: Z-AUC ([1]; measured here: PEO4 Z-AUC)
1.33: Z-AUC [1, 4]
0.417: z-score [2, 6]
inactive: Z-AUC [1] 1.48 | activity, negative = inhibition [3, 8] 9.61% | activity, negative = inhibition [3, 9] 2.45% | Potency (3D7) | Potency (7G8) | Potency (AA1029) | Potency (AS120) | Potency (ATS189) | Potency (ATS95) | Potency (C2A) | Potency (CP185) | Potency (CP191) | Potency (CP192) | Potency (CP194) | Potency (CP201) | Potency (CP203) | Potency (CP211) | Potency (CP215) | Potency (CP217) | Potency (CP237)
0.739: z-score [2, 5]
-0.282: z-score [2, 7]

CC1=NN(c2ccccc2)C(=O)C1
-3.3: z-score [2, 7]
-4.96: z-score [2, 5]
0.556: z-score [2, 6]
1.05: Z-AUC ([1]; measured here: PEO4 Z-AUC)
0.838: Z-AUC [1, 4]
inactive: Z-AUC [1] 0.285 | activity, negative = inhibition [3, 8] 3.27% | activity, negative = inhibition [3, 9] -12.4% | Potency (3D7) | Potency (7G8) | Potency (AA1029) | Potency (AS120) | Potency (ATS189) | Potency (ATS95) | Potency (C2A) | Potency (CP185) | Potency (CP191) | Potency (CP192) | Potency (CP194) | Potency (CP201) | Potency (CP203) | Potency (CP211) | Potency (CP215) | Potency (CP217) | Potency (CP237)

Nc1[nH]c(=O)ncc1F
0.221: z-score [2, 7]
inactive: Z-AUC [1] 1.66 | activity, negative = inhibition [3, 10] 6.35% | activity, negative = inhibition [3, 11] 1.39% | Potency (3D7) | Potency (7G8) | Potency (AA1029) | Potency (AS120) | Potency (ATS189) | Potency (ATS95) | Potency (CP185) | Potency (CP191) | Potency (CP192) | Potency (CP194) | Potency (CP201) | Potency (CP203) | Potency (CP211) | Potency (CP215) | Potency (CP217) | Potency (CP237)
1.51: Z-AUC ([1]; measured here: PEO4 Z-AUC)
1.6: Z-AUC [1, 4]
0.978: z-score [2, 6]
0.532: z-score [2, 5]
